# Values without a mark were called inactive. For some of these results: Results with a measured potency or affinity are listed apart. Activity calls are given as the source filed them. Unless noted, the rule behind the calls is not given here.
# Tests used:
# [1] = antimalarial activity against Dd2 strain (AID 2302;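 active = growth inhibition above 50% at the single 2 µM test dose, taken to imply half-maximal potency below 2 µM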;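 note: 0% = DMSO untreated growth and 100% = chloroquine plus artemisinin killed control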); conditions: P. falciparum Dd2 in RBCs, LDH growth readout, 72 h; at 2 µM; hits give high values
# [2] = HepG2 cytotoxicity, primary screen, cytotoxicity control for P. falciparum antimalarial project, cell-based, ATP luminescence (AID 2303;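 active = inhibition above 50%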;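 note: 0% = DMSO wells and 100% = digitonin-killed cells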); conditions: HepG2 viability, 24-48 h, at 10 µM, hits give high values
# [3] = target: L-lactate dehydrogenase (Plasmodium falciparum (isolate CDC / Honduras)) (UniProt Q27743); test: PfLDH activity inhibition – cell lysate, 3D7 strain, counter-screen for P. falciparum growth inhibition project (AID 2304);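 note: 0% = vehicle and 100% = reference inhibitor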; conditions: P. falciparum 3D7 crude extract, LDH APAD/NBT absorbance; at 2 µM; hits give high values
# [4] = inhibition of 3D7 malaria parasite growth – strain 3D7 (AID 2306);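 note: 0% = DMSO wells and 100% = chloroquine plus artemisinin control wells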; conditions: P. falciparum 3D7 erythrocytic growth, LDH absorbance, 72 h; at 2 µM; hits give high values
# [5] = target: Calcium-dependent protein kinase 1 (Plasmodium falciparum (isolate 3D7)) (UniProt P62344); test: PfCDPK1 kinase inhibitors, biochemical, TCAMS library (AID 1159585; cut-off not given, nearly all actives have IC50 up to about 0.98 µM;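 note: inhibitors leave more ATP so luminescence rises with inhibition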); conditions: recombinant PfCDPK1, Kinase-Glo ATP depletion luminescence
# [6] = target: Plasmodium falciparum protein kinase 6 (PK6, PF3D7_1337100) (UniProt Q8IDW1); test: PfPK6 kinase inhibitors, biochemical, TCAMS library (AID 1159586); conditions: recombinant PfPK6, Kinase-Glo ATP depletion luminescence
# [7] = target: Protein kinase 7 (PK7), Plasmodium falciparum 3D7 (PF3D7_0213400) (UniProt Q7YTF7); test: inhibition of Plasmodium PK7 catalytic activity – biochemical, TCAMS antimalarial set, Kinase-Glo luminescence (AID 1159587); conditions: recombinant PfPK7, Kinase-Glo ATP depletion luminescence
# [8] = target: Calcium-dependent protein kinase 4 (Plasmodium falciparum (isolate 3D7)) (UniProt Q8IBS5); test: PfCDPK4 kinase inhibitors, biochemical, TCAMS library (AID 1159588; cut-off not given, nearly all actives have IC50 up to about 0.91 µM); conditions: recombinant PfCDPK4, Kinase-Glo ATP depletion luminescence
# Sequence of Calcium-dependent protein kinase 4 (Plasmodium falciparum (isolate 3D7)) (Q8IBS5 whole entry, looked up): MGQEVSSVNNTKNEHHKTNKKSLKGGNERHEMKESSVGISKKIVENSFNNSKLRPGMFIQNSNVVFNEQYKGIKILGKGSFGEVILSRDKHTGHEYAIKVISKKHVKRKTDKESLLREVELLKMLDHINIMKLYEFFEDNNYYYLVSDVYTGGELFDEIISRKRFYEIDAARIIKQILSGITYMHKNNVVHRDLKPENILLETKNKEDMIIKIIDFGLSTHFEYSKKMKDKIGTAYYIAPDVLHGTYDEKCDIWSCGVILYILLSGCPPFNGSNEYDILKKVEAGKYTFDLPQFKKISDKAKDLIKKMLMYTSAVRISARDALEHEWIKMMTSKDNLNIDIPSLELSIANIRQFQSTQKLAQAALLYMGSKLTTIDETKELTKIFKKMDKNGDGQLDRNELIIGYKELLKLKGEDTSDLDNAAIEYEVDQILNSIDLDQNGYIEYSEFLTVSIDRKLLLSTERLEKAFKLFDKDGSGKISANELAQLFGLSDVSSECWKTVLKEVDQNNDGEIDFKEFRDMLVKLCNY
# Sequence of L-lactate dehydrogenase (Plasmodium falciparum (isolate CDC / Honduras)) (Q27743 whole entry, looked up): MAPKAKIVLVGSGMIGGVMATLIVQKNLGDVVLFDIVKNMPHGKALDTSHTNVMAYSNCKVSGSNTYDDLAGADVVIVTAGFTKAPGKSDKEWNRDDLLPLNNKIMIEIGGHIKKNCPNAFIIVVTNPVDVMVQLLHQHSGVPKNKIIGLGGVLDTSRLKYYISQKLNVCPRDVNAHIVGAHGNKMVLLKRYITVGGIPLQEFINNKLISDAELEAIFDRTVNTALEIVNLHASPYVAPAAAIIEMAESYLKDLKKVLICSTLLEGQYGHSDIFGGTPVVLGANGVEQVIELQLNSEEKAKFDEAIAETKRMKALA
# Sequence of Plasmodium falciparum protein kinase 6 (PK6, PF3D7_1337100) (Q8IDW1 1-305): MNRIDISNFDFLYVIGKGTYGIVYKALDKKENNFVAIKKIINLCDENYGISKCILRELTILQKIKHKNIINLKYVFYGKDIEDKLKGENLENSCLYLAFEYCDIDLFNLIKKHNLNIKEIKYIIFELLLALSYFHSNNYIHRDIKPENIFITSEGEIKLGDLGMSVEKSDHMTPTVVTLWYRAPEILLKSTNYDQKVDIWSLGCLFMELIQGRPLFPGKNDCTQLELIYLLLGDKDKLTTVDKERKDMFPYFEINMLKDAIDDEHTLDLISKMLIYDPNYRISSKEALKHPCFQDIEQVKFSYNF
# Sequence of Calcium-dependent protein kinase 1 (Plasmodium falciparum (isolate 3D7)) (P62344 whole entry, looked up): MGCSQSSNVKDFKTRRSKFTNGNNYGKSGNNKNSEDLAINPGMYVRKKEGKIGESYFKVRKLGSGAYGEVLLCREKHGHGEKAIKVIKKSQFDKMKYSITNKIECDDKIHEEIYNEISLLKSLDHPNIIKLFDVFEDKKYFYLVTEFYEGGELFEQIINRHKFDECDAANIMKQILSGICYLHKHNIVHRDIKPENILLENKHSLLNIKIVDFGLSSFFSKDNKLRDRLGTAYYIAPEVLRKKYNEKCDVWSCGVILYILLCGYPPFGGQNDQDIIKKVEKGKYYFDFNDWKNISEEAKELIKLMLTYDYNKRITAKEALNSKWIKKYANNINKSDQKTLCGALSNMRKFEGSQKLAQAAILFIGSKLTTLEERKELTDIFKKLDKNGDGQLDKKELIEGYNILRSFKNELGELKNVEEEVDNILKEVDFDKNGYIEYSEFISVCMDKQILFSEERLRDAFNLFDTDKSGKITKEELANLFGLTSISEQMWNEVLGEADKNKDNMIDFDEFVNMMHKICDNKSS
# Sequence of Protein kinase 7 (PK7), Plasmodium falciparum 3D7 (PF3D7_0213400) (Q7YTF7 1-343): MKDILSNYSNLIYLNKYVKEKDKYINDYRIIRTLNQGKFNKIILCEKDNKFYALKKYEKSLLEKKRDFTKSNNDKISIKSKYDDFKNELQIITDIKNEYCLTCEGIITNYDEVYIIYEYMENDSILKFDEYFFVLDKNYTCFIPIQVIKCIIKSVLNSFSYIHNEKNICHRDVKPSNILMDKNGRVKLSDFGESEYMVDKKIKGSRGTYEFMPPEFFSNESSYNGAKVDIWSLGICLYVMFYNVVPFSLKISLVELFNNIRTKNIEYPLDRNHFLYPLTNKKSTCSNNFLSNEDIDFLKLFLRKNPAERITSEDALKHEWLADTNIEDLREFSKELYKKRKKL
Compound,growth inhibition [1],inhibition [2],inhibition [3] [%],growth inhibition [4],outcome [5],outcome [6],outcome [7],outcome [8]
COc1ccc(C2CC(c3cccs3)=NN2C(=O)CNc2cccc(C#N)c2)cc1OC (stereo not drawn),35%,8%,-4,87% (active),inactive,inactive,inactive,inactive
Cc1ccc(Cl)cc1NC(=O)c1c(-c2ccccc2Cl)noc1C,37%,9%,-1,88% (active),inactive,inactive,inactive,inactive
O=C(c1ccc([N+](=O)[O-])o1)N1CCN(c2nc3c(F)cc(F)cc3s2)CC1,86% (active),-7%,-4,93% (active),inactive,inactive,inactive,inactive
COc1ccc2ccc(OC)c(CNCCCCCCNCc3c(OC)ccc4ccc(OC)cc34)c2c1,32%,100% (active),-6,101% (active),inactive,inactive,inactive,inactive
Cc1ccccc1C1CCN(C2CCC(NC(=O)c3ccc(-c4cc(C(F)(F)F)nn4C)s3)CC2)CC1 (stereo not drawn),68% (active),42%,-2,98% (active),inactive,inactive,inactive,inactive
CC(C)(C)c1nn(-c2ccc(Cl)cc2)c2[nH]c(=O)c(CNC3CCCC3)cc12,99% (active),-2%,1,99% (active),inactive,inactive,inactive,inactive
Cc1ccc(NC(=O)c2ccc(CN3CCCN(CC4CCCCC4)CC3)cc2)cc1,42%,41%,-3,93% (active),inactive,inactive,inactive,inactive
COc1ccc2c(=O)c(I)c(C)[nH]c2c1,96% (active),27%,4,96% (active),inactive,inactive,inactive,inactive
COc1ccc2ccccc2c1CCCCN1CCN(CC(c2ccc(F)cc2)N2CCN(C(C)C)CC2)CC1 (stereo not drawn),83% (active),92% (active),2,100% (active),inactive,inactive,inactive,inactive
NC1=NC(c2ccccc2)N(c2ccc(Cl)c(Cl)c2)C(N)=N1 (stereo not drawn),0%,13%,-2,94% (active),inactive,inactive,inactive,inactive
CC(C)(CN1CCCC1)CN(Cc1ccc(-c2ccc(C(F)(F)F)cc2)cc1)C(=O)Cn1c(CCc2cccc(F)c2F)nc(=O)c2ccccc21,64% (active),57% (active),-3,97% (active),inactive,inactive,inactive,inactive
CC(C)N1CCN(C(=O)c2ccc(CNCCCN3CCN(c4ccccc4C(F)(F)F)CC3)s2)CC1,42%,32%,-7,98% (active),inactive,inactive,inactive,inactive
Cc1ccc(NC(=O)c2ccc(CN3CCCN(Cc4cccc(C#N)c4)CC3)cc2)cc1F,19%,49%,-3,98% (active),inactive,inactive,inactive,inactive
CC(C)(C)CCOC(=O)N1CCc2c(cc(O)c(O)c2Cl)C(c2ccc(O)cc2)C1 (stereo not drawn),95% (active),2%,-2,97% (active),inactive,inactive,inactive,inactive
FC(F)(F)c1ccc2nccc(NN=Cc3ccccc3)c2c1,2%,7%,-1,92% (active),inactive,inactive,inactive,inactive
Cc1nc(N)nc(N)c1CCCOc1ccccc1Br,5%,53% (active),5,97% (active),inactive,inactive,inactive,inactive
CNc1ccc(CNCc2cccc(-c3ccc(-c4nc5ccccc5[nH]4)s3)c2)cc1,77% (active),15%,-3,100% (active),inactive,inactive,inactive,inactive
Cc1cccc(CNc2nc(C)cc(NCCC(=O)NCCOc3ccccc3)n2)c1,14%,18%,0,98% (active),inactive,inactive,inactive,inactive
COc1ccc(CNc2ccc3nc(N)nc(N)c3c2)cc1,84% (active),39%,-4,99% (active),inactive,inactive,inactive,inactive
O=C(Nc1cccc(F)c1)NC1CCN(c2ccnc3cc(Cl)ccc23)CC1,37%,11%,-4,96% (active),inactive,inactive,inactive,inactive
CCOC(=O)CN(c1ccc(Br)cc1OCCOc1cc(Br)ccc1N(CC(=O)OCC)C(C)C(=O)OCC)C(C)C(=O)OCC (stereo not drawn),6%,-15%,6,94% (active),inactive,inactive,inactive,inactive

Compound,growth inhibition [1],inhibition [2],inhibition [3] [%],growth inhibition [4],outcome [5],outcome [6],outcome [7],outcome [8]
Fc1ccc2nc(-c3ccc(-c4ccc(CNCCc5ccncc5)cc4)cc3)[nH]c2c1,97% (active),23%,0,100% (active),inactive,inactive,inactive,inactive
CC(=O)N1N=C(c2cccs2)Sc2c1nc(-c1ccc(Cl)cc1)n2C(C)=O,93% (active),3%,0,99% (active),inactive,inactive,inactive,inactive
Cc1ccc(Nc2nc(C)cc(NC3CCCC3)n2)cc1,89% (active),33%,0,100% (active),inactive,inactive,inactive,inactive
CC(=O)Nc1nc(C(=O)Nc2ccc(-c3cccc(-c4nc5ccc(C(F)(F)F)cc5[nH]4)c3)cc2)cs1,97% (active),79% (active),-2,101% (active),inactive,inactive,inactive,inactive
COc1cc(NC(=O)c2sc(-c3ccc(Cl)cc3)cc2NC(=O)c2cccnc2)ccc1OCCN1CCCC1,77% (active),38%,-1,94% (active),inactive,inactive,inactive,inactive
CCOC(=O)N/N=C/[C@H](CCc1ccccc1)NC(=O)[C@H](CC(C)C)NC(=O)c1cc2cccc(OC)c2o1,58% (active),3%,2,84% (active),inactive,inactive,inactive,inactive
Fc1c(CNCC2CCN(CC3CCCCC3)CC2)cccc1C(F)(F)F,7%,35%,3,93% (active),inactive,inactive,inactive,inactive
O=C(NCCc1ccccc1)N(Cc1ccccc1-c1ccc(CNC2CCCC2)cc1)C1CCN(Cc2ccccc2)CC1,95% (active),96% (active),1,96% (active),inactive,inactive,inactive,inactive
CC(CCc1ccc(OCc2ccccc2)cc1)NCC(O)c1ccccc1 (stereo not drawn),72% (active),9%,-1,86% (active),inactive,inactive,inactive,inactive
COc1cc2nc(Nc3ccc(C)cc3)nc(Nc3ccc(C)cc3)c2cc1OC,100% (active),99% (active),-1,101% (active),inactive,inactive,inactive,inactive
COc1ccc(F)cc1-c1ccc(C(=O)N2CCCN(c3ccc(C(F)(F)F)cn3)CC2)cc1,100% (active),4%,-3,101% (active),inactive,inactive,inactive,inactive
COc1c(C2CCN(CCCCNC(=O)c3ccc(-c4ccc(Cl)cc4)cn3)CC2)ccc2c1CCCC2,14%,100% (active),-3,93% (active),inactive,inactive,inactive,inactive
O=C(NCc1ccc(Cl)c(Cl)c1)c1ccc(-c2nc3cc(F)c(F)cc3[nH]2)cc1,12%,-2%,-2,81% (active),inactive,inactive,inactive,inactive
CCc1c(CCNCCCCCCNCCc2ccc(Br)cc2)ccc(O)c1O,1%,11%,-1,95% (active),inactive,inactive,inactive,inactive
COc1ccccc1NC(=O)Nc1cccc(-c2cccc(-c3nc4ccc(C(F)(F)F)cc4[nH]3)c2)c1,97% (active),21%,5,101% (active),inactive,inactive,inactive,inactive
C[C@@H]1CN(c2cnn(C/C=C/c3ccc(NC(=O)c4ccc5nonc5c4)cc3)c(=O)c2Cl)C[C@H](C)N1,35%,71% (active),-3,94% (active),inactive,inactive,inactive,inactive
COc1ccc(NC(=O)c2ccc(-c3nc(-c4ccc(Cl)cc4)cs3)cc2)cc1N1CCN(C)CC1,34%,30%,0,91% (active),inactive,inactive,inactive,inactive
Cc1cccc2[nH]c(-c3ccc(-c4cccc(CNC(C)C)c4)s3)nc12,97% (active),12%,2,100% (active),inactive,inactive,inactive,inactive
CC(=O)Nc1ccc(CN2CCC(NC(=O)c3ccc(-c4cccc(OC(C)C)c4)s3)CC2)cc1,13%,14%,-5,89% (active),inactive,inactive,inactive,inactive
FC(F)(F)c1ccc2nc(-c3cccc(-c4ccc(CNCCc5ccncc5)cc4)c3)[nH]c2c1,100% (active),23%,-1,99% (active),inactive,inactive,inactive,inactive

# From PubChem BioAssay
